The panel holds about 83,000 compounds, 20% with a hit somewhere; the sample as a whole holds those more often.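 Each cell line was grown in a 96-well plate and treated with one concentration of compound for 48 hours. Values below 10 were considered active.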 Values without a mark were called inactive. Calls of active or inactive are those of the source.
Tests used:
Experiment in all cases: NCI-60 one-dose screen, 48 h (100 = growth as untreated, 0 = no growth, -100 = all killed)
Conditions in all cases: 10 µM
[1] = system: NCI-H23 lung
[2] = system: HOP-62 NSCLC
[3] = system: NCI-H460 lung
[4] = system: HOP-92 NSCLC
[5] = system: NCI-H522 lung
[6] = system: A549/ATCC NSCLC
[7] = system: 786-0 renal
[8] = system: COLO 205 colon
[9] = system: DU-145 prostate
[10] = system: K-562 leukemia
[11] = system: MALME-3M melanoma
[12] = system: MDA-MB-231 breast
[13] = system: RXF 393 renal
[14] = system: SF-268 CNS
[15] = system: SF-295 CNS
[16] = system: SF-539 CNS
[17] = system: UACC-257 melanoma
[18] = system: M14 melanoma
[19] = system: NCI-H322M lung

Row | Compound | growth [1] | growth [2] | growth [3] | growth [4] | growth [5] | growth [6] | growth [7] | growth [8] | growth [9] | growth [10] | growth [11] | growth [12] | growth [13] | growth [14] | growth [15] | growth [16] | growth [17] | growth [18] | growth [19] [%]
1 | OCC1OC(n2cnc3c(NCc4ccco4)ncnc32)C(O)C1O (stereo not given) | 18% | 43.2% | 23.1% | -10.8% (active) | 23.8% | 22.2% | 18.2% | 19.6% | 4.25% (active) | 33% | 65.5% | -5.65% (active) | -13.7% (active) | 44.6% | 26.5% | 21.7% | 86.4% | 31.2% | 
2 | CC(C)(C)c1ccc(S(=O)(=O)N[C@H]2CC[C@H]3[C@@H]4CCc5cc(O)c([N+](=O)[O-])cc5[C@H]4CC[C@]23C)cc1 | 83.5% |  | 45.6% |  | 65.1% | 48.3% | 62.1% | 96.4% | 67.4% | 70.1% | 67.1% | 35.7% | 42.5% | 72.6% |  | 81.5% | 77.7% | 78.5% | 77.1
3 | COc1cc2cc(Oc3ccc(NC(=O)Nc4ccc(Cl)c(C(F)(F)F)c4)cc3)c(C)nc2cc1OC | 3.46% (active) | -50.9% (active) | -19.8% (active) | -22.3% (active) | -43.6% (active) | -17.2% (active) | -21.1% (active) | -49.5% (active) | 12.7% | -9.54% (active) | -23% (active) | -50.6% (active) | -33.4% (active) | -10.2% (active) | -70.9% (active) | -36.2% (active) | -12.5% (active) | -73.6% (active) | 
4 | O=S(=O)(O)c1ccc(Cl)cc1 | 96% | 95.2% | 103% | 117% | 94.6% | 97% | 111% | 109% | 101% | 99.7% | 98.2% | 107% | 123% | 95.1% | 109% | 102% | 99.2% | 99.7% | 
5 | Cc1cc(O)ccc1C1=NN(c2ccc(S(C)(=O)=O)cc2)C(=O)CC1 | 32.9% |  | 73.1% | 92.8% | 2.39% (active) | 72.2% | 84.1% | 65.8% | 92.2% | 20.6% | 52.7% | 74.8% | 81.2% | 80.3% | 32.1% | 73.8% | 93% | 49.2% | 
6 | CCC(=O)OC1CCC2C3CCC(=O)OC3C(C)(CCC(=O)O)CC12C (stereo not given) | 33.1% | 38.5% | 42.6% | -1.1% (active) | 24.7% |  | -41.7% (active) | 41.7% |  | 2.12% (active) |  | 19.6% |  | 50.1% | -18.6% (active) | 5.18% (active) | 55.7% | 25.8% | 
7 | O=C1/C=C/[C@@H](O)[C@@H]2C[C@@H](O)C[C@H]2/C=C/CCC[C@H](CCc2ccc(C(F)(F)F)cc2)O1 | -10.5% (active) | -4.15% (active) | 9.42% (active) |  | -58.5% (active) | 8.38% (active) |  |  | 19.5% | 11.7% | -13.9% (active) | -84% (active) | -31.6% (active) | 4.75% (active) | 11.4% | 25.2% | 10.5% | 7.65% (active) | 
8 | CN(C)c1ccc(/C=N/NC(=O)c2ccccc2Nc2cccc(C(F)(F)F)c2)cc1 | 91.2% | 79.6% | 96.3% | 73% | 83.2% |  | 90.1% | 111% |  | 77.8% |  | 70.9% |  | 93.7% | 111% | 105% | 101% | 105% | 
9 | COc1ccc2c(c1)OC(N)=C(C#N)C2c1cc(OC)c(OC)c(OC)c1 (stereo not given) | 16.3% | 38.9% | 1.65% (active) |  | -27.9% (active) | 16.2% | 15.2% | -48.6% (active) | -19.5% (active) | 7.08% (active) | 26.9% | 4.49% (active) | 38.7% | 22.8% | 4.98% (active) | 4.42% (active) | 68.2% | 5.11% (active) | 
10 | COc1ccccc1-n1c(-c2csc(NC(C)=O)n2)n[nH]c1=S | 93.1% |  | 109% | 96% | 82.5% | 100% | 97.2% | 115% | 119% | 87.5% | 109% | 121% | 102% | 111% |  | 112% | 98.1% | 98% | 
11 | COC(=O)c1c[nH]c2cc(OC(C)C)c(OC(C)C)cc2c1=O | 97.6% | 37.9% |  | 80.5% | 94.3% | 61.8% | 110% | 108% | 110% | 98.9% | 125% | 109% | 94.7% | 104% | 105% | 91% | 87.6% | 108% | 
12 | O=C1CCn2c1c(O)c1ccccc1c2=O | 99.5% |  | 105% | 95.4% | 112% | 100% | 105% | 123% | 114% | 130% | 124% | 115% | 111% | 114% | 97.2% | 113% | 99.8% | 107% | 
13 | CCOC(=O)C1=CSC2=NC3=C(CCC/C3=C\c3ccc(Cl)cc3)C(c3ccc(Cl)cc3)N12 (stereo not given) | 83.8% | 115% | 102% | 96.2% | 93.5% | 96.5% | 101% | 105% | 92.7% | 92.7% | 103% | 94.5% | 78.8% | 90.8% | 104% | 103% | 85.7% | 92.5% | 
14 | C=C(NC(=O)C(=C)NC(=O)c1csc(C2=NC3c4csc(n4)C4NC(=O)c5csc(n5)C(C(C)(O)C(C)O)NC(=O)C5CSC(=N5)C(=CC)NC(=O)C(C(C)O)NC(=O)c5csc(n5)C3(CC2)NC(=O)C(C)NC(=O)C(=C)NC(=O)C(C)NC(=O)C(C(C)CC)NC2C=Cc3c(C(C)O)cc(nc3C2O)C(=O)OC4C)n1)C(N)=O (stereo not given) | 43.2% |  | 66.2% | 16.2% |  | 72.2% | 8.49% (active) | -14.3% (active) | 65.5% |  | 26.9% | 9.76% (active) | -41.3% (active) | 27.1% |  | 1.63% (active) | 26.4% | 2.27% (active) | 
15 | O=C(NCCCNS(=O)(=O)c1ccc(Cl)cc1)Nc1ccc(-n2cc(-c3ccncc3)c(-c3ccc(Cl)c(O)c3)n2)cc1 | 42% |  | 13.7% |  | 40.6% |  | 1.59% (active) | 16.4% | 46.6% | 10.1% | 37.6% | -19.3% (active) | 18.9% | 49.1% | 2.43% (active) | 47.9% | 33.7% | 18.1% | 
16 | CC(=O)C1N=NCC1c1ccccc1 (stereo not given) | 106% | 112% |  | 73.8% | 88.5% |  | 110% | 114% | 110% | 80.4% | 95.2% | 97.9% | 106% | 104% | 95.4% | 103% | 110% | 99.3% | 
17 | COc1ccc2c(c1)C(CC(=O)NN)CCC2 (stereo not given) | 92.7% | 106% | 109% | 93.7% |  | 93.4% | 109% |  | 114% | 94.3% |  | 101% | 115% | 96.3% | 109% | 100% | 90.5% | 104% | 
18 | COc1cc(-c2nn(-c3ccc(NC(=O)NCCCNC(=O)c4ccccc4)cc3)cc2-c2ccncc2)ccc1Cl | 28.8% | 41.5% | 6.81% (active) | -0.43% (active) | 3.7% (active) | 26% | 14.8% | -43.4% (active) | 20.6% | 12.4% | 47.3% | 19.1% | 25.2% | 37.6% | 0.436% (active) | -10.5% (active) | 63.3% | 12.2% | 
19 | CCc1ccc(-c2ccc(-n3nc(C)c4c(N)nc(Cc5ccccc5)nc43)cc2)cc1 | 77.2% | 65.6% | 51.4% | 47.2% | 49.2% | 52.4% | 46.6% | 95.3% | 77% | 7.44% (active) | 106% | 38.2% | 75.7% | 66.1% | 70.8% | 80.9% | 71.9% | 30.3% | 
20 | Nc1nc(-c2ccc(Cl)cc2)cc(-c2cc3ccccc3oc2=O)n1 | 92.5% | 84.7% | 101% |  |  | 103% | 95.7% | 100% | 106% | 114% | 80% | 93.9% | 112% | 104% | 89.1% | 117% | 132% | 95.3% | 
21 | O=C(CSc1nnc(-c2cccnc2SCc2ccccc2)o1)Nc1nc(Cl)cc(Cl)n1 | 102% |  | 105% |  | 83.1% |  |  |  | 107% | 92.8% | 94% | 92% | 105% | 99.7% | 96.8% | 101% | 113% | 92% | 
22 | COc1cc(OC)c2c(=O)c(O)c(-c3ccccc3)oc2c1 | 79.8% | 67.7% | 53.5% | 52% | 72.5% | 77.3% | 70.8% | 104% | 70.7% | 70.6% | 101% | 67.9% | 67.6% | 66.4% | 98.3% | 79.7% | 84.2% | 73.2% | 
23 | CC(C)N(CCOc1cccc(-c2nc3sccn3c2-c2ccnc(S(C)(=O)=O)n2)c1)C(C)C | 96.1% | 103% | 94.7% | 43.5% | 82% | 104% | 97.3% | 97.6% | 89.8% | 69.1% | 91.3% | 57.8% | 65.3% | 92.5% | 103% | 91.9% | 104% | 111% | 
24 | Clc1ccc(C2=NN=C3C(Cc4ccccc4)=Nc4ccccc4N3C2)cc1 | 90% | 83.3% | 86.8% | 87.4% | 38.4% | 96.6% | 64.1% | 105% | 70.1% | 30.1% | 95.5% | 68.9% | 82.1% | 66.7% | 86.3% | 105% | 104% | 75.8% | 
25 | O=C1/C=C/[C@@H](O)[C@@H]2C[C@@H](O)C[C@H]2/C=C/CCC[C@@H](C(F)(F)F)O1 | 81.4% | 99.3% | 104% | 99.4% | 88% | 99.3% | 92.6% | 22% | 119% | 92% | 65% | 96.7% | 42.7% | 93.9% | 97.2% | 105% | 51.8% | 112% | 
26 | OCC1OC(n2ccc3c(NO)ncnc32)C(O)C1O (stereo not given) | -56.3% (active) | -21.6% (active) | -27.7% (active) | -16.3% (active) | -30.1% (active) | -10.9% (active) | -7.13% (active) | -91.1% (active) | -16.6% (active) | -11.4% (active) | -69.2% (active) | -20% (active) | -32.7% (active) | -14.3% (active) | -15.4% (active) | -44% (active) | -57.3% (active) | -89.7% (active) | 

— PubChem BioAssay (NCI)
